Test results published in PubChem BioAssay (Tox21).
Several values for one entry are separate records, joined by “and”; a condition that tells them apart may be missing. Identical values can stand only once. Inconclusive results are not listed. Where a call stands in place of a potency, no number is given. Where a structure was tested more than once in an assay, its records may differ in their call. Activity calls are given as the source filed them. Unless noted, the call rests on the fitted dose curve; in most records, active means well fitted curve in the direction sought with a large enough effect in the repeat runs; inconclusive means weak or mixed curves; inactive means no such curve, though single readings can be large; an effect the other way counts as inactive or inconclusive.

Tests used:
[1] = qHTS assay to identify small molecule antagonists of the thyroid receptor (TR) signaling pathway (AID 743065); further: nearly all actives have a fitted effect of over 55% in size; further: potency means the concentration at half of the fitted maximal effect
Outline: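 Antagonism measured as loss of luciferase signal in GH3 cells stably carrying a TRE-luciferase reporter, co-treated with compound and T3 (1 nM final) for 23.5 h at 37 C. Viability was read in the same well by CellTiter-Fluor.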

[2] = system: thyroid hormone receptor (rat, GH3 cells); assay: qHTS assay to identify small molecule agonists of the thyroid receptor (TR) signaling pathway (AID 743066; calls by dose curve)
[3] = qHTS assay to identify small molecule antagonists of the estrogen receptor alpha (ER-alpha) signaling pathway - cell viability counter screen (AID 743074; calls by dose curve;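 further: HEK293 cells carrying ER-alpha-UAS-bla reporter stimulated with 17beta-estradiol; nearly all actives have a fitted effect of over 45% in size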; further: potency means the concentration at half of the fitted maximal effect)
[4] = qHTS assay to identify small molecule antagonists of the estrogen receptor alpha (ER-alpha) signaling pathway using the BG1 cell line - cell viability counter screen (AID 743081);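 further: compound given together with 17beta-estradiol as the ER stimulus; nearly all actives have a fitted effect of over 45% in size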; further: potency means the concentration at half of the fitted maximal effect
Aromatase (Homo sapiens) = Aromatase (Homo sapiens) (UniProt P11511); assay: qHTS assay to identify aromatase inhibitors (AID 743083); further: nearly all actives have a fitted effect of over 55% in size; further: potency means the concentration at half of the fitted maximal effect
[5] = qHTS assay to identify aromatase inhibitors - cell viability counter screen (AID 743084);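 further: cells stimulated with testosterone during compound exposure; nearly all actives have a fitted effect of over 55% in size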; further: potency means the concentration at half of the fitted maximal effect
[6] = molecular target: Aryl hydrocarbon receptor (Homo sapiens) (UniProt P35869); assay: qHTS assay to identify small molecule that activate the aryl hydrocarbon receptor (AhR) signaling pathway (AID 743085); further: nearly all actives have a fitted effect of over 15% in size; further: potency means the concentration at half of the fitted maximal effect;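 on activation: HG2L7.5c1 human HepG2 liver cells with stably integrated DRE-driven firefly reporter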
Outline: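 Luminescence (ONE-Glo) from a dioxin-responsive-element luciferase reporter in HG2L7.5c1 HepG2 cells after 24 hr compound exposure at 37C; viability measured by CellTiter-Fluor fluorescence beforehand.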

[7] = qHTS assay to identify small molecule that activate the aryl hydrocarbon receptor (AhR) signaling pathway - cell viability counter screen (AID 743086); further: nearly all actives have a fitted effect of over 45% in size; further: potency means the concentration at half of the fitted maximal effect
Outline: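 Cytotoxicity counter screen: CellTiter-Fluor signal (30 min, 37 C) in 4000 HepG2 cells/well carrying the DRE-luciferase reporter, following 24 h compound exposure at 37 C.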

[8] = molecular target: Peroxisome proliferator-activated receptor gamma (Homo sapiens) (UniProt P37231); assay: qHTS assay to identify small molecule antagonists of the peroxisome proliferator-activated receptor gamma (PPARg) signaling pathway (AID 743191; calls by dose curve; further: nearly all actives have a fitted effect of over 30% in size)
Outline: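 Beta-lactamase reporter under UAS control in HEK293H PPARg-bla cells; compound treatment 17 h at 37C. Read-out: fluorescence intensity after 1 h room-temperature incubation with LiveBLAzer B/G FRET substrate.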

[9] = qHTS assay to identify small molecule antagonists of the peroxisome proliferator-activated receptor gamma (PPARg) signaling pathway - cell viability counter screen (AID 743194); conditions: Potency: co-treated with 50 nM rosiglitazone unless noted; further: nearly all actives have a fitted effect of over 55% in size
Outline: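 Viability was measured as CellTiter-Glo luminescence in GeneBLAzer PPARg UAS-bla HEK293H cells. These cells had been exposed 17 h at 37 C to compounds together with rosiglitazone at 50 nM final, with the beta-lactamase readout taken in the same wells.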

[10] = qHTS assay for small molecule agonists of the antioxidant response element (ARE) signaling pathway (AID 743202; active means well fitted activation curve with a large enough effect in the signal ratio in the repeat runs, not every such curve was filed as active; the % refers to the signal ratio; further: potency means the concentration at half of the fitted maximal effect)
Outline: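 Quantitative high-throughput format in HepG2 cells bearing an integrated ARE-beta-lactamase reporter. Compound exposure lasted 16 h at 37 C, and fluorescence was read 2 h after adding LiveBLAzer B/G substrate at room temperature.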

[11] = qHTS assay for small molecule agonists of the antioxidant response element (ARE) signaling pathway - cell viability counter screen (AID 743203; calls by dose curve; further: nearly all actives have a fitted effect of over 55% in size; further: potency means the concentration at half of the fitted maximal effect)
Outline: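 HepG2 cells carrying ARE-driven beta-lactamase; 2,000 cells/well; 5 hrs plating; compound pinned from DMSO; 16 hrs 37C/5% CO2; CellTiter-Glo added; 30 min RT; luminescence.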

[12] = qHTS assay for small molecule activators of the heat shock response signaling pathway - cell viability counter screen (AID 743209); further: nearly all actives have a fitted effect of over 50% in size; further: potency means the concentration at half of the fitted maximal effect
Outline: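 Luminescence from CellTiter-Glo, added after the beta-lactamase FRET read, gave the viability signal. Cells were HSE-bla HeLa treated with DMSO-dissolved compounds for 5 h at 37 C following overnight plating.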

[13] = qHTS assay for small molecule activators of the heat shock response signaling pathway (AID 743210; active means well fitted activation curve with a large enough effect in the signal ratio in the repeat runs, with a control signal flat, not every such curve was filed as active; the % refers to the signal ratio;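 further: HeLa cells with beta-lactamase reporter driven by heat shock elements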)
Outline: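 HeLa HSE-bla cells, overnight plating; cpd in DMSO 5 h, 37 C; LiveBLAzer B/G FRET substrate 2.5 h RT; fluorescence intensity read.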

[14] = qHTS assay to identify small molecule agonists of the peroxisome proliferator-activated receptor delta (PPARd) signaling pathway - cell viability counter screen (AID 743211); further: nearly all actives have a fitted effect of over 55% in size; further: potency means the concentration at half of the fitted maximal effect
Outline: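 Viability was measured as CellTiter-Glo luminescence (30 min, room temperature) in the same wells as the beta-lactamase readout. GeneBLAzer PPARd UAS-bla HEK293H cells received compound after 5 h plating and were incubated 17 h at 37 C.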

[15] = molecular target: Estrogen receptor (Homo sapiens) (UniProt P03372); assay: qHTS assay to identify small molecule antagonists of the estrogen receptor alpha (ER-alpha) signaling pathway (AID 743069; active means well fitted curve in the direction sought with a large enough effect in the signal ratio in the repeat runs, not every such curve was filed as active; the % refers to the signal ratio)
Outline: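 ER-alpha-UAS-bla GripTite HEK293 line; 2% charcoal-stripped FBS overnight; plated, 4 hr 37C/5% CO2; cpd in DMSO + 17beta-estradiol, 18 hr 37C; LiveBLAzer B/G FRET substrate 2 hr RT; fluorescence intensity.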

[16] = molecular target: Estrogen receptor (Homo sapiens) (UniProt P03372); assay: qHTS assay to identify small molecule agonists of the estrogen receptor alpha (ER-alpha) signaling pathway (AID 743075; calls by dose curve;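 further: HEK293 GripTite cells with ER-alpha and UAS-driven beta-lactamase reporter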; further: potency means the concentration at half of the fitted maximal effect)
[17] = molecular target: Estrogen receptor (Homo sapiens) (UniProt P03372); assay: qHTS assay to identify small molecule agonists of the estrogen receptor alpha (ER-alpha) signaling pathway using the BG1 cell line (AID 743079); further: nearly all actives have a fitted effect of over 20% in size; further: potency means the concentration at half of the fitted maximal effect
[18] = qHTS assay to identify small molecule antagonists of the estrogen receptor alpha (ER-alpha) signaling pathway using the BG1 cell line (AID 743080; calls by dose curve; further: nearly all actives have a fitted effect of over 25% in size); conditions: BG1Luc4E2 ERE-luciferase antagonist mode, luminescence; activity change, negative = inhibition: at 70.3 µM (top of the series) unless noted
Outline: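 Antagonist mode: compounds in DMSO were pinned onto BG1-Luc-4E2 cells alongside 17beta-estradiol agonist, incubated 21.5 h, and ERE-driven luciferase measured with ONE-Glo. Cytotoxicity was multiplexed using CellTiter-Fluor fluorescence.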

[19] = molecular target: Peroxisome proliferator-activated receptor delta (Homo sapiens) (UniProt Q03181); assay: qHTS assay to identify small molecule agonists of the peroxisome proliferator-activated receptor delta (PPARd) signaling pathway (AID 743212; calls by dose curve)
Outline: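 HEK293H PPARd-bla cells; 5 h preincubation 37 C/5% CO2; compound (DMSO) 37 C; LiveBLAzer B/G FRET substrate 2 h RT; fluorescence intensity.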

Sequence of Peroxisome proliferator-activated receptor delta (Homo sapiens) (Q03181 whole entry, looked up): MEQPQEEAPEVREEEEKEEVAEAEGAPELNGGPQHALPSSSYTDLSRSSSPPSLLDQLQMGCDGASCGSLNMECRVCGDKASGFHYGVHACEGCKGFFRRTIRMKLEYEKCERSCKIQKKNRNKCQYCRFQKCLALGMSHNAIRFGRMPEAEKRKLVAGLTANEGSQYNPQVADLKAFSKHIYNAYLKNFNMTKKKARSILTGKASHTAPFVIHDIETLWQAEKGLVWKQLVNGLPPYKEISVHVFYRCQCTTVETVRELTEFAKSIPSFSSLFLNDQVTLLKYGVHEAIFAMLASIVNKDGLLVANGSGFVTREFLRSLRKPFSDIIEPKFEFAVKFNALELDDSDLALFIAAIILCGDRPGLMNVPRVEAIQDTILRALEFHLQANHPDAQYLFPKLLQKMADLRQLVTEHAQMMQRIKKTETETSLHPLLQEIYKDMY
Sequence of Estrogen receptor (Homo sapiens) (P03372 whole entry, looked up): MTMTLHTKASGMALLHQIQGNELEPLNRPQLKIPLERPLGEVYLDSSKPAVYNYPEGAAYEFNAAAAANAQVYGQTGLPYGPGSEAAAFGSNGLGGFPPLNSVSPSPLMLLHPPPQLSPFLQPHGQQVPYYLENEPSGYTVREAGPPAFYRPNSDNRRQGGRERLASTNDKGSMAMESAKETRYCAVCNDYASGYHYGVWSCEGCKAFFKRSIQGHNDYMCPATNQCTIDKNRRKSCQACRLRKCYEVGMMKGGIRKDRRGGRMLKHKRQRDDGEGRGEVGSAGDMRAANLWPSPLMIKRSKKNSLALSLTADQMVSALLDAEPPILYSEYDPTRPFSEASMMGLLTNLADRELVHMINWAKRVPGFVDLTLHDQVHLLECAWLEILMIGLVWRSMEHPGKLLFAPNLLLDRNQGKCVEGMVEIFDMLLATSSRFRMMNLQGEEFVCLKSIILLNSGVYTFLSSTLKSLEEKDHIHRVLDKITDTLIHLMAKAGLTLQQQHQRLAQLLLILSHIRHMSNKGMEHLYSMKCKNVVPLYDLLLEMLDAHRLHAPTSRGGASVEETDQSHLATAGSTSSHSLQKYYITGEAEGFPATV
Sequence of Aryl hydrocarbon receptor (Homo sapiens) (P35869 whole entry, looked up): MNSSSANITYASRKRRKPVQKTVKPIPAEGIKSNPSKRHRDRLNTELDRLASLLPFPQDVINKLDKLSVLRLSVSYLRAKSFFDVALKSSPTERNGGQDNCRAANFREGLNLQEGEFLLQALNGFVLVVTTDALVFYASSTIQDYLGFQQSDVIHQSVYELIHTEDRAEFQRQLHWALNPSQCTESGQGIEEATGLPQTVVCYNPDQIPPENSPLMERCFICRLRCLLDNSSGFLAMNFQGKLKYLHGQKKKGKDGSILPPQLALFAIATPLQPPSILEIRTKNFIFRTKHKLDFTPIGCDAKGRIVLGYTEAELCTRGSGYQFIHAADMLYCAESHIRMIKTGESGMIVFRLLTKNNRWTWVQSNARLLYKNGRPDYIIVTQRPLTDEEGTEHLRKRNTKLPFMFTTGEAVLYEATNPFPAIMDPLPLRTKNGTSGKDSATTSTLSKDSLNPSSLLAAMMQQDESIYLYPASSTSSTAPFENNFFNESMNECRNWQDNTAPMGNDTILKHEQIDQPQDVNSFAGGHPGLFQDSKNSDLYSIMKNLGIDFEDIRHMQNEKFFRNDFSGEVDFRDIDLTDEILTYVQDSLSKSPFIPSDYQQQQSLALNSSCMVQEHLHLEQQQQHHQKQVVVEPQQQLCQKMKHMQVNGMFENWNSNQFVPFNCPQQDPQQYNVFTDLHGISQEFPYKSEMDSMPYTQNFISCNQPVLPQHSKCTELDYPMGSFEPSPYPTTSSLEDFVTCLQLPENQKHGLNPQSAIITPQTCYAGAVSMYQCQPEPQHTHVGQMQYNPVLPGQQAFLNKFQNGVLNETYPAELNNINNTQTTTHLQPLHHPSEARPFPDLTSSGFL
Sequence of Aromatase (Homo sapiens) (P11511 whole entry, looked up): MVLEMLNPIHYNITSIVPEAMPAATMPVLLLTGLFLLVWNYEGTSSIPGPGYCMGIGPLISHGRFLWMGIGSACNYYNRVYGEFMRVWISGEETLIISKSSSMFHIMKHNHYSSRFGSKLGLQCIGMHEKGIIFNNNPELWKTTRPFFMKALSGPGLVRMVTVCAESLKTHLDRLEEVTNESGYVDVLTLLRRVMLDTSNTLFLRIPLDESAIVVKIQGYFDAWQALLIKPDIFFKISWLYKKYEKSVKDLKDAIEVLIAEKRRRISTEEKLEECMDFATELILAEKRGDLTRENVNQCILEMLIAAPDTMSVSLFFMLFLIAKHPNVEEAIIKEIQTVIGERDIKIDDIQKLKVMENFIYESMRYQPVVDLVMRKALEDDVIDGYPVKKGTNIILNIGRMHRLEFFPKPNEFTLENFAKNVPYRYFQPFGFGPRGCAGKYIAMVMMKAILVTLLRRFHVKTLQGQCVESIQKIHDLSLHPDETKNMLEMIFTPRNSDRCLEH
Sequence of Peroxisome proliferator-activated receptor gamma (Homo sapiens) (P37231 whole entry, looked up): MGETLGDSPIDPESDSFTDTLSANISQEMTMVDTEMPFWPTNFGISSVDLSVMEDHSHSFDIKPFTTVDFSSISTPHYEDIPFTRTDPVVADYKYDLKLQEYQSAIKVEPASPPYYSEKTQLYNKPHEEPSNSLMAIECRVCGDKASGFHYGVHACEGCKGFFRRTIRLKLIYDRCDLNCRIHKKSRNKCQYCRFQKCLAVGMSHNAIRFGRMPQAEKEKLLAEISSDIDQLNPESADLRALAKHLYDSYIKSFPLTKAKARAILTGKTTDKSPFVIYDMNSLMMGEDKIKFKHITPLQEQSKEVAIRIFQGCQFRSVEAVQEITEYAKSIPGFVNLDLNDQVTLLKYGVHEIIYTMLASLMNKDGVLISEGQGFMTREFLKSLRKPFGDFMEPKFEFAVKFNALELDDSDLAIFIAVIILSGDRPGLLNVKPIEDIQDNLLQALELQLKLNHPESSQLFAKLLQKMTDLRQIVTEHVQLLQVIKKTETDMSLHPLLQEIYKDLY

COc1ccccc1N
Potency [1]: inactive
Potency [2]: inactive
Potency [3]: inactive
Potency [4]: inactive
Potency (Aromatase (Homo sapiens)): inactive
Potency [5]: inactive
Potency [6]: 54.4 µM (active) and inactive
Potency [7]: inactive
Potency [8]: inactive
Potency [9]: inactive
Potency [10]: inactive
Potency [11]: inactive
Potency [12]: inactive
outcome [13]: inactive
Potency [14]: inactive

N#CS
Potency [1]: inactive
Potency [2]: inactive
Potency [3]: inactive
Potency [4]: inactive
Potency (Aromatase (Homo sapiens)): inactive
Potency [5]: inactive
Potency [6]: inactive
Potency [7]: inactive
Potency [9]: inactive
Potency [10]: inactive
Potency [11]: inactive
Potency [12]: inactive
outcome [13]: inactive
Potency [14]: inactive

C1CCC(NC2CCCCC2)CC1
Potency [1]: inactive
Potency [2]: inactive
Potency [15]: inactive
Potency [3]: inactive
Potency [16]: inactive
Potency [17]: inactive
Potency [18]: inactive
Potency [4]: inactive
Potency (Aromatase (Homo sapiens)): inactive
Potency [5]: inactive
Potency [6]: inactive
Potency [7]: inactive
Potency [8]: inactive
Potency [9]: inactive
Potency [10]: inactive
Potency [11]: inactive
Potency [12]: inactive
outcome [13]: inactive
Potency [14]: inactive
outcome [19]: inactive

C[C@]12CCC(=O)C=C1CC[C@@H]1[C@@H]2CC[C@]2(C)C(=O)CC[C@@H]12
Potency [1]: 60.1 µM (active)
Potency [2]: inactive
Potency [3]: inactive
Potency [16]: 27.1 µM [activator] (active) and inactive
Potency [17]: 1.5 µM (active) and 4.25 µM (active) and 4.33 µM (active)
Potency [18]: inactive
Potency [4]: inactive
Potency (Aromatase (Homo sapiens)): inactive
Potency [5]: inactive
Potency [6]: inactive
Potency [7]: inactive
Potency [9]: inactive
Potency [11]: inactive
Potency [12]: inactive
outcome [13]: inactive
Potency [14]: inactive
outcome [19]: inactive

Nc1ccc(-c2ccc(N)cc2)cc1
Potency [1]: inactive
Potency [2]: inactive
Potency [15]: inactive
Potency [3]: inactive
Potency [16]: inactive
Potency [17]: inactive
Potency [4]: inactive
Potency (Aromatase (Homo sapiens)): inactive and 1.92 µM (active)
Potency [5]: inactive
Potency [6]: 9.58 µM (active) and inactive and 61.1 µM (active)
Potency [7]: inactive
Potency [8]: inactive
Potency [9]: inactive
Potency [10]: inactive
Potency [11]: inactive
Potency [12]: inactive
outcome [13]: inactive
Potency [14]: inactive

CCCC[n+]1cccc(C)c1
Potency [1]: inactive
Potency [2]: inactive
Potency [3]: inactive
Potency [4]: inactive
Potency (Aromatase (Homo sapiens)): inactive
Potency [5]: inactive
Potency [6]: inactive
Potency [7]: inactive
Potency [9]: inactive
Potency [10]: 60.9 µM (active) and inactive
Potency [11]: inactive
Potency [12]: inactive
outcome [13]: inactive
Potency [14]: inactive

CCC[N+]1(C)CCCCC1
Potency [1]: inactive
Potency [2]: inactive
Potency [3]: inactive
Potency [4]: inactive
Potency (Aromatase (Homo sapiens)): inactive
Potency [5]: inactive
Potency [6]: inactive
Potency [7]: inactive
Potency [9]: inactive
Potency [10]: inactive
Potency [11]: inactive
Potency [12]: inactive
outcome [13]: inactive
Potency [14]: inactive

CCC(=O)C(CC(C)N(C)C)(c1ccccc1)c1ccccc1 (stereo unspecified)
Potency [1]: 27.4 µM (active) and 30.4 µM (active) and 41.5 µM (active)
Potency [2]: inactive
Potency [15]: inactive
Potency [3]: inactive
Potency [16]: inactive
Potency [17]: inactive
Potency [18]: inactive
Potency [4]: inactive
Potency (Aromatase (Homo sapiens)): inactive
Potency [6]: inactive
Potency [7]: inactive
Potency [8]: inactive
Potency [9]: inactive
Potency [11]: inactive
Potency [12]: inactive
outcome [13]: inactive

CCCCCCCCCCCC(=O)O
Potency [2]: inactive
Potency [3]: inactive
Potency [4]: inactive
Potency [5]: inactive
Potency [7]: inactive
Potency [9]: inactive
Potency [10]: inactive
Potency [11]: inactive
Potency [12]: inactive
Potency [14]: inactive

Oc1cccc2cccnc12
Potency [2]: inactive
Potency [3]: inactive
Potency [4]: inactive
Potency [5]: 1.38 µM (active) and 686 nM (active)
Potency [7]: inactive and 18.8 µM (active) and 2.05 µM (active)
Potency [9]: inactive
Potency [10]: 6.14 µM (active) and 25.9 µM (active) and inactive
Potency [11]: inactive and 4.33 µM (active)
Potency [12]: 876 nM (active) and inactive and 710 nM (active)
outcome [13]: inactive
Potency [14]: 414 nM (active) and 155 nM (active) and inactive

O=C(O)c1ccccc1O
Potency [2]: inactive
Potency [3]: inactive
Potency [4]: inactive
Potency [7]: inactive
Potency [9]: inactive
Potency [10]: inactive
Potency [11]: inactive
Potency [12]: inactive
Potency [14]: inactive

O=S(=O)(O)O
Potency [3]: inactive
Potency [4]: inactive
Potency (Aromatase (Homo sapiens)): inactive
Potency [5]: inactive
Potency [6]: inactive
Potency [7]: inactive
Potency [9]: inactive
Potency [10]: inactive
Potency [11]: inactive
Potency [12]: inactive
Potency [14]: inactive

CCCCCCCCCCCCCCCCn1cc[n+](C)c1
Potency [2]: inactive
Potency [4]: inactive and 49 µM (active) and 27.4 µM (active)
Potency [6]: inactive
Potency [7]: 62.4 µM (active) and inactive and 30.7 µM (active)
Potency [8]: inactive
outcome [13]: inactive
outcome [19]: inactive

Nc1ccccc1
Potency [2]: inactive
Potency [3]: inactive and 24.5 µM (active)
Potency [4]: inactive
Potency (Aromatase (Homo sapiens)): inactive
Potency [5]: inactive
Potency [7]: inactive
Potency [8]: inactive
Potency [9]: inactive
Potency [10]: inactive
Potency [11]: inactive
Potency [12]: inactive
outcome [13]: inactive
Potency [14]: inactive

C[N+](C)(C)Cc1ccccc1
Potency [2]: inactive
Potency [15]: inactive
Potency [3]: inactive
Potency [16]: inactive
Potency [17]: inactive
Potency [18]: inactive
Potency [4]: inactive
Potency (Aromatase (Homo sapiens)): inactive
Potency [5]: inactive
Potency [6]: inactive
Potency [7]: inactive
Potency [9]: inactive
Potency [10]: inactive
Potency [11]: inactive
Potency [12]: inactive
Potency [14]: inactive
outcome [19]: inactive
